# Compound activity deposited in PubChem BioAssay by several laboratories.
# CCHF vOTU inh = CCHFV vOTU protease inhibitors, primary screen, biochemical, Pep-AMC substrate, fluorescence; Crimean-Congo hemorrhagic fever virus L polyprotein viral ovarian tumor (vOTU) protease …; inhibition, % at 11.5 µM; actives 0.55% (n = 370,000); in the data active means inhibition above about 30%
# BoNT F protease = BoNT/F light chain protease inhibitors, primary screen, biochemical, flow cytometry, MLPCN library; Botulinum neurotoxin type F light chain protease (Clostridium botulinum); Multiplex microsphere protease cleavage assay; inhibition, % at 10 µM; actives 0.22% (n = 360,000); AID 588497, 2011; in the data active means inhibition above about 35%, passing the limit was not always enough; inconclusive means no clear call, values can overlap the other calls
# Autofluor counter = flagged as autofluorescent in microsphere protease counterscreen; actives 3.1% (n = 360,000); compound autofluorescence counterscreen, microsphere flow cytometry; active compounds read high; fluorescence intensity (no concentration beside the values); in the data active means fluorescence intensity above about 16000; inconclusive means no clear call, values can overlap the other calls
# BoNT A protease = BoNT/A light chain protease inhibitors, primary screen, biochemical, flow cytometry, MLPCN library. actives 0.17% (n = 360,000). AID 588499, 2011. multiplex microsphere protease substrate cleavage. inhibition, % at 10 µM
# Anthrax LF prot = Bacillus anthracis LF protease inhibitors, primary screen, biochemical, multiplex microsphere, MLPCN library | Lethal factor (Bacillus anthracis), P15917 | multiplex microsphere protease cleavage assay | inhibition, % at 10 µM | actives 0.12% (n = 360,000)
# 3CLpro inhibitor = SARS-CoV 3CLpro protease inhibitors, primary screen, biochemical, quenched FRET. AID 1706, 2009. inhibition, % at 6 µM. actives 0.14% (n = 290,000). Replicase polyprotein 1ab (Severe acute respiratory syndrome coronavirus), P0C6X7. recombinant SARS-CoV 3CLpro, quenched FRET peptide cleavage; in the data active means inhibition above about 12%
# Numbers stand for hits; n = inactive; u = inconclusive; x = not tested or not shown. A selection: hits, their analogues and other compounds. The true share with any hit is near 3.9%. Unless noted, no stated cut-off is given here; in the data, active means inhibition above about 30%; inconclusive means no clear call, values can overlap the other calls; inactive means below that.
SMILES,CCHF vOTU inh,BoNT F protease,Autofluor counter,BoNT A protease,Anthrax LF prot,3CLpro inhibitor
Nn1c(SCC(=O)Nc2nccs2)nnc1-c1cc(-c2ccc(Cl)cc2)n[nH]1,n,x,x,x,x,x
COc1cccc(NC(=O)CN(C)C(=O)c2cccnc2Nc2cccc(C(F)(F)F)c2)c1,x,n,n,n,n,x
O=C(NCc1ccccc1)NC(=O)c1ccncc1,n,n,20362,n,n,n
COC(=O)c1sccc1NC(=O)c1c(F)c(F)c(F)c(F)c1F,n,n,n,n,n,x
COCc1[nH]nc2c1C(c1ccc(Br)cc1)N(Cc1ccccc1)C2=O (stereo unspecified),n,x,x,x,x,x
Cc1ccccc1-n1nnnc1Sc1nnnn1-c1ccccc1,n,n,n,n,n,n
Cc1csc(NC(=O)C2CCN(C(=O)CSc3nnc(C)n3Cc3ccccc3)CC2)n1,n,n,20510,u,n,n
Cc1cccc(-c2cccc3c4c([nH]c23)[C@@H]2C[C@H](N(C)C(=O)OCc3ccccc3)[C@H]([C@H](C)O)CN2CC4)c1,n,x,x,x,x,x
O=C(Cc1ccccc1)NC1CCCCN(Cc2ccc(Cl)cc2)C1=O (stereo unspecified),n,x,x,x,x,x
COc1ccc(OS(=O)(=O)c2ccc(N3C(=O)CCC3=O)cc2)cc1,n,n,n,n,n,n
O=C(Nc1nc2c(s1)CCCC2)c1cccs1,n,n,n,n,n,n
COc1cc(C(=O)NCCC(=O)NC(C)C)cc(OC)c1OC,n,n,n,n,n,n
COc1nc(N(C#N)CC(N)=O)nc(N2CCCC2)n1,n,n,20491,n,n,n
Cc1noc(C)c1CSc1nnc2ccccn12,n,n,19015,n,n,n
O=C(CSc1ncnc2c1oc1ccccc12)Nc1ccc2c(c1)OCCO2,n,n,17420,n,n,n
CCOC(=O)c1sc(-c2ccc(F)cc2)cc1N,n,n,25606,n,n,n
COc1ccc(OCc2nn3c(Cn4cnc5ccccc54)nnc3s2)cc1,n,n,16600,n,n,n
Nc1ccccc1-c1nc2ccccc2[nH]1,n,n,22286,n,n,n
CCOC(=O)c1cc(-c2ccc(OC)cc2F)nc2c1c(C)nn2CCC#N,n,n,25362,u,n,n
O=C(c1ccc(Br)o1)N(Cc1ccccc1)Cc1ccccc1,n,n,n,n,n,n
COC(=O)C1CN(Cc2cn(CCOC(C)=O)nn2)CCS(=O)(=O)N1Cc1ccc(F)cc1 (stereo unspecified),n,x,x,x,x,x
CCC1CCCCN1C(=S)NN=C(C)c1ccccn1 (stereo unspecified),n,x,x,x,x,x
CNC(=O)NC1CCCCc2sccc21 (stereo unspecified),n,n,16866,n,n,n
COC(=O)c1ccc2c(c1)NC(=O)C(N1CCCC1)S2 (stereo unspecified),n,n,19419,n,n,n
C=CCn1c(COc2ccc(C)cc2)nnc1SCC(=O)Nc1cc(Cl)cc(Cl)c1,n,x,x,x,x,x
COc1ccc(OC)c(S(=O)(=O)N2CCCC(C(=O)Nc3c(C)n(C)n(-c4ccccc4)c3=O)C2)c1 (stereo unspecified),n,x,x,x,x,x
O=C(NCc1nc2ccccc2[nH]1)c1cccc(S(=O)(=O)N2CCOCC2)c1,n,n,22223,n,n,n
CCOC(=O)c1cccc(NC(=O)c2ccco2)c1,n,n,23498,u,n,n
Cc1cc(NC(=O)CSc2nc3ccsc3c(=O)n2Cc2ccccn2)n[nH]1,n,n,16535,n,n,n
CC(C(=O)NCC1(c2ccccc2)CCOCC1)N1CCOCC1 (stereo unspecified),n,n,n,n,n,n
